Assay outcomes (PubChem BioAssay)
Compounds with a hit are over-represented: about 28% of the library has one in this group of screens.
CYP2C9 inhib = blocks human cytochrome P450 2C9; P11712; inhibition, % at 5 µM; CYP2C9 Supersomes, luciferin-H conversion, luminescence; AID 777; hit rate 20% among 96,000;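 active = blocking of liver enzyme CYP2C9 beyond about 50% at 5 µM, limit read from the data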
CYP2C19 act = cytochrome P450 2C19 (human) activation. AID 1025. 96,000 tested, under 10 active. activation factor at 5 µM. recombinant CYP2C19, luciferin-H EGE luminescence; active compounds read high; 0 = fully inhibited enzyme, 1 = untreated enzyme. P33261;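 active = activation factor of at least 2 at 5 µM in the primary screen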
CYP2C19 inhib = blocks human cytochrome P450 2C19 | P33261 | hit rate 21% among 96,000 | CYP2C19 Supersomes, luciferin-H EGE luminescence, 30 min | inhibition, % at 5 µM | AID 778;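 active = CYP2C19 inhibition above a set limit at 5 µM in the primary screen, cut at about 50% in these data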
CYP2C9 activ = activators of human CYP2C9; AID 1024; hit rate 1.4% among 96,000; activation factor at 5 µM; P11712; recombinant CYP2C9, luciferin-H conversion, luminescence; active compounds read high; factor 1 = untreated enzyme, 0 = blocked;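 active = activation factor of 2 or more for CYP2C9 at a 5 µM dose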
PLK1 PBD inh = Plk1 (human) PBD binding inhibition; Plk1 PBD phosphopeptide binding, fluorescence polarization; hit rate 0.13% among 97,000; P53350; inhibition, %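 (tested at about 20 µM)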; in the data active = inhibition above about 34%, passing the limit was not always enough
PLK1 inh = PLK1 (human) kinase inhibition. P53350. inhibition, % at 10 µM. recombinant PLK1 kinase, TR-FRET peptide phosphorylation. AID 619. hit rate 0.53% among 97,000;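 active = inhibition of 50% or more in the single-concentration screen; inactive = inhibition below 50%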
Each line names hits and unclear results; the compound was inactive in the other large screens; ! = repeats disagree.

Cc1ccc(NC(=O)Nc2ccccc2C(=O)NCc2ccccc2)cc1	none
CCc1nnc(NC(=O)CSc2nnc(CNc3cccc(C)c3)n2-c2ccccc2)s1	CYP2C9 inhib 77, CYP2C19 inhib 51
CCc1c(C)nc2ncnn2c1N1CCCC(C(=O)Nc2cc(F)ccc2C)C1 (stereo not drawn)	CYP2C9 inhib 84.6
O=C(CS(=O)c1cccc(Cl)c1)Nc1ccccc1Cl (stereo not drawn)	CYP2C19 inhib 60, CYP2C9 activ 2.6
COCCN(C(=O)CNC(=O)c1ccco1)C(C(=O)NC1CCCC1)c1cccs1 (stereo not drawn)	none (no result: CYP2C9 inhib, CYP2C19 act, CYP2C19 inhib, CYP2C9 activ)
CCn1c(C(=O)N2CCCC(C(=O)NCCCc3ccccc3)C2)cc2sccc21 (stereo not drawn)	none (no result: CYP2C9 inhib, CYP2C19 act, CYP2C19 inhib, CYP2C9 activ)
Cc1ccc(/C=C/C(=O)c2c(C)cc(C)[nH]c2=O)cc1	CYP2C19 inhib 89
Cc1cc(NC(=O)CSc2nnc(-c3c[nH]c4ccccc34)n2-c2ccc(Cl)cc2)no1	none
O=C(Nc1ccc(S(=O)(=O)Nc2ccccc2)cc1)C1COc2ccccc2O1 (stereo not drawn)	none (no result: CYP2C9 inhib, CYP2C19 act, CYP2C19 inhib, CYP2C9 activ)
COc1ccccc1-c1n[nH]c(=S)n1-c1ccccc1	none
COc1ccc(NC(=O)C2CCCCN2CC(=O)OCc2ccccc2)cc1OC (stereo not drawn)	CYP2C9 inhib 62.5, CYP2C19 inhib 66.6
COc1cccc(S(=O)(=O)N2CCN(c3ccccc3F)CC2)c1	CYP2C9 inhib 67, CYP2C19 inhib 74
CCOC(=O)Cc1csc(NC(=O)c2ccc3c(c2)OCO3)n1	none
C=CCn1c(Cc2cccs2)nnc1SCC(=O)Nc1cc(OC)cc(OC)c1	CYP2C19 inhib 78.8
CCC(C)NC(=O)C1(C)CCC(=O)N1Cc1ccccc1OC (stereo not drawn)	none
CCCNC(=O)c1ccc2c(c1)C1C3CCC(C3)C1C(c1ccccc1)N2 (stereo not drawn)	CYP2C9 inhib 100, CYP2C19 inhib 89
COC(=O)c1cc(COc2ccc3c4c(c(=O)oc3c2)CCC4)c(C)o1	none
O=C(Nc1nccs1)C1CCN(S(=O)(=O)c2c(Cl)cccc2Cl)CC1	CYP2C19 inhib 91.5
CC(C)C(NS(=O)(=O)c1ccc2c(c1)oc(=O)n2C)C(=O)N1CCN(Cc2ccccc2)CC1 (stereo not drawn)	none
